Our source for the max response, outcome and Potency values is PubChem BioAssay (NCATS).

In experiment [1] the test system is CRL-7250. Kind of experiment: Cytotoxic Profiling of Annotated Libraries Using Quantitative High-Throughput Screening (AID 1296008). Also: nearly all actives have a fitted effect of over 60% in size. As to conditions: Five cell lines viability, CellTiter-Glo ATP luminescence, 48-72 h; max response: hits give low values. Put shortly:
(§1)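 Compounds were pin-transferred onto cells and incubated 48 or 72 hr at 37 degree Celsius, 95% humidity. CellTiter-Glo was added, plates sat 10 min at room temperature, then ATP-coupled luminescence was imaged as the viability read-out.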
Background: ATP-based viability assays read luminescence as a measure of living cells.

The subject of experiment [2] is HEK293. The experiment is described as above. As to conditions: Five cell lines viability, CellTiter-Glo ATP luminescence, 48-72 h; max response: hits give low values. The essentials:
as §1

For experiment [3], the system named is HaCat. The description is as above. As to conditions: Five cell lines viability, CellTiter-Glo ATP luminescence, 48-72 h; max response: hits give low values. The essentials: as §1
The test system of experiment [4] is KB-3-1. The description is as above. As to conditions: Five cell lines viability, CellTiter-Glo ATP luminescence, 48-72 h; max response: hits give low values. The essentials:
as §1

The test system of experiment [5] is NIH3T3. Described as above. As to conditions: Five cell lines viability, CellTiter-Glo ATP luminescence, 48-72 h; max response: hits give low values. The essentials: as §1
Experiment [6] deals with HACAT. Kind of experiment: qHTS assay to identify novel small-molecules to repurpose for Merkel cell carcinoma treatment (AID 1296009). Also: nearly all actives have a fitted effect of over 60% in size. As to conditions: MCC and control cell lines, CellTiter-Glo viability, 72 h; at 44.8 µM (top of the series) unless noted. Put shortly: (§2)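 Cells exposed to NPC (8-point) and MIPE (11-point) compound dilutions for 72 hr at 37 degree celsius; viability read by CellTiter-Glo luminescence, normalized to no-cell and DMSO in-plate controls.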
(In general: qHTS replaces the single test concentration by a dilution series.)

Experiment [7] has as its system HEK293T. The description is as above. As to conditions: MCC and control cell lines, CellTiter-Glo viability, 72 h; at 44.8 µM (top of the series) unless noted. The essentials: as §2
For experiment [8], the system named is MCC-13. The description is as above. As to conditions: MCC and control cell lines, CellTiter-Glo viability, 72 h; series mostly up to 46 µM. The essentials: as §2
The subject of experiment [9] is MCC-26. The description is as above. As to conditions: MCC and control cell lines, CellTiter-Glo viability, 72 h; series mostly up to 46 µM. The essentials:
as §2

Experiment [10] deals with MKL-1. The experiment is described as above. As to conditions: MCC and control cell lines, CellTiter-Glo viability, 72 h; series mostly up to 46 µM. Put shortly:
as §2

Experiment [11] deals with MKL-2. Described as above. As to conditions: MCC and control cell lines, CellTiter-Glo viability, 72 h; series mostly up to 46 µM. Put shortly: as §2
Experiment [12] concerns UISO. The description is as above. As to conditions: MCC and control cell lines, CellTiter-Glo viability, 72 h; series mostly up to 46 µM. Put shortly: as §2
Experiment [13] deals with WaGa. The description is as above. As to conditions: MCC and control cell lines, CellTiter-Glo viability, 72 h; series mostly up to 46 µM. Put shortly: as §2
The subject of experiment [14] is C33A. Kind of experiment: Primary qHTS to identify gynecologic anti-cancer compounds using libraries of approved drugs and bioactive compounds (AID 1345084). Also: nearly all actives have a fitted effect of over 55% in size. As to conditions: Gynecologic cancer cell panel viability, ATPlite luminescence, 48 h; series mostly up to 57.5 µM. Put shortly: (§3)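 Luminescence from the ATPlite ATP-monitoring reagent indicates viable cell number; lower signal means cytotoxicity. Cells received compound 16 h after seeding and were exposed for 48 h across five concentrations.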

For experiment [15], the system named is CASKI. The experiment is described as above. As to conditions: Gynecologic cancer cell panel viability, ATPlite luminescence, 48 h; series mostly up to 57.5 µM. Put shortly:
as §3

Experiment [16] concerns Es-2. The description is as above. As to conditions: Gynecologic cancer cell panel viability, ATPlite luminescence, 48 h; series mostly up to 57.5 µM. Put shortly:
as §3

Experiment [17] deals with HeLa. Described as above. As to conditions: Gynecologic cancer cell panel viability, ATPlite luminescence, 48 h; series mostly up to 57.5 µM. The essentials:
as §3

Experiment [18] relates to CAOV3. The experiment is described as above. As to conditions: Gynecologic cancer cell panel viability, ATPlite luminescence, 48 h; series mostly up to 57.5 µM. Put shortly: as §3

“And” between values parts separate entries of the source, which are not always exact repeats. Identical values can stand only once. Inconclusive results are not listed. A number with no mark means an inactive call. The source made the active and inactive calls. Calls follow the shape of the dose curve; as a rule, active = well fitted curve in the direction sought with a large enough effect; inconclusive = small, poorly fitted or top-dose-only effect, or another doubt; inactive = no such curve, though single readings can be large; an effect the other way counts as inactive or inconclusive.
% is scaled to controls: 0 for no effect and ±100 for the full control effect; potency is read from the fitted curve at half-maximal effect.

Regarding `C[C@H](CCC(=O)O)[C@H]1CC[C@H]2[C@H]3[C@@H](CC[C@]12C)[C@@]1(C)CC[C@@H](O)C[C@H]1C[C@@H]3O`, the max response in experiment [1] was -2.21%; in experiment [4], 0.163%; in experiment [5] it was -1.17%. For the same compound, the result in [2], in experiment [3], in experiment [6] and in [7] was inactive. The Potency entry in experiment [8], in experiment [9], in [10], in experiment [11] and in [12] was “inactive” throughout.

Take `O=S(=O)(O)c1ccc2cc(N=Nc3cc(S(=O)(=O)O)c4cccnc4c3O)ccc2c1`: the max response in [1] was -1.21%; in [2], -8.8% and -0.547%; in [3] it was -5.73% and 2.13%; in experiment [4] it was -11.7% and -5.81%; in [5], -3.13% and 2.59%. Moreover, the Potency result in experiment [8], in experiment [9], in experiment [10], in experiment [11], in experiment [12] and in experiment [13] was “inactive” throughout. Also, the Potency result in experiment [14], in experiment [15], in experiment [16] and in experiment [17] was “inactive” each time.

`CCCCCOC(=O)Nc1nc(=O)n([C@@H]2O[C@H](C)[C@@H](O)C2O)cc1F` (some centres undefined): the max response in experiment [1] was 0.279%; in [2], -5.3%; in [3] it was -7.75%; in experiment [4], -1.34%; in [5] it was 2.26%. Moreover, the Potency result in experiment [8], in experiment [9], in experiment [10], in experiment [11], in experiment [12] and in experiment [13] was “inactive” each time.

Take `Cc1nc(NC(=O)N2CCC[C@@H]2C(N)=O)sc1-c1csc(C(C)(C)C)n1`: the Potency in experiment [1] was 1.32 µM (active); in experiment [2] it was 2.35 µM (active); in experiment [3], 1.87 µM (active); in [4], 13.2 µM (active); in experiment [5], 4.69 µM (active). Besides, the Potency entry in experiment [8], in experiment [10] and in experiment [11] was “inactive” in each case.

On to `COc1cc(Cl)cn2c(-c3cccc(NC4CNC4)n3)cnc12`, for which the max response in experiment [1] was -2.6%; in experiment [2] it was -13.3%; in experiment [3], -3.22%; in experiment [4], -0.178%; in [5], 4.3%. In addition, the Potency entry in [8], in experiment [10], in experiment [11], in experiment [12] and in [13] was “inactive” each time.

Turning to `CC(=O)Nc1cccc(-n2c(=O)n(C3CC3)c(=O)c3c(Nc4ccc(I)cc4F)n(C)c(=O)c(C)c32)c1`, the Potency in experiment [1] was 0.164 µM (active); in experiment [2], 11.8 µM (active); in experiment [3], 3.32 µM (active) and 5.17 µM (active); in experiment [5], 418 nM (active) and 259 nM (active). Also, the max response in [4] was -5.06% and 7.25%. Moreover, the Potency entry in experiment [9], in experiment [10], in experiment [11], in experiment [12], in experiment [13] and in experiment [14] was “inactive” in each case. Moreover, the Potency result in experiment [18], in experiment [15] and in experiment [17] was “inactive” each time.

`CC[C@H](C)C(=O)O[C@H]1C[C@H](O)C=C2C=C[C@H](C)[C@H](CC[C@@H](O)C[C@@H](O)CC(=O)O)[C@H]21`: the max response in experiment [1] is -6.33%; in experiment [2] it was 0.44%; in experiment [3], -9.82%; in experiment [4] it was 7.09% and -6.87%; in experiment [5] it was -3.34%. The Potency result in experiment [8], in [9], in [10], in experiment [11], in experiment [12] and in experiment [13] was “inactive” throughout.

As to `Cc1cc(C(C)Nc2ccccc2)c2nc(N3CCOCC3)cc(=O)n2c1` (centres undefined), the max response in [1] was -10.1%; in [2], -5.74% and -23.1%; in experiment [3], -24%. Moreover, the call in [4] was inactive. Moreover, the Potency in experiment [5] is 4.61 µM (active). For the same compound, the Potency entry in experiment [8], in [9], in experiment [10], in [11], in experiment [12] and in experiment [13] was “inactive” each time. Also, the Potency result in experiment [14], in experiment [18], in [16] and in experiment [17] was “inactive” throughout.

In the case of `CNC(=O)[C@H](CC1=CN=C2C=CCC=C12)NC(=O)[C@@H](CC(=O)NO)CC(C)C`, the max response was -4.69% in experiment [1]; 4.44% in experiment [2]; -12.2% in [3]; 8.99% in [4]; -0.494% in experiment [5]. Further, the Potency result in [8] and in experiment [9] was “inactive” each time. For the same compound, the results for the Potency in experiment [10], in [11] and in experiment [13] were 0.296 µM (active), 0.264 µM (active) and 0.296 µM (active), respectively.

As to `COc1cc(F)c(C(C)C)cc1-c1ccc(C(F)(F)F)cc1CN1C(=O)O[C@H](c2cc(C(F)(F)F)cc(C(F)(F)F)c2)[C@@H]1C`, the compound was classed as inactive in experiment [1]. Moreover, the max response in [2] is 0.948%; in [3], 0.17%; in experiment [4], -11.6%; in experiment [5] it was 0.998%. In addition, the Potency entry in experiment [8], in experiment [10], in experiment [11], in experiment [12] and in experiment [13] was “inactive” throughout.

Regarding `CCCCOCCOc1nc(-c2ccc(C(=O)O)c(F)c2)sc1C`, the max response is -34.6% in experiment [1]; -11.4% in experiment [2]; -22% in experiment [3]; -5.21% in experiment [4]; -20.6% in experiment [5]. Besides, the Potency result in experiment [8], in experiment [9], in [10], in [11], in experiment [12] and in experiment [13] was “inactive” each time.

Regarding `OC[C@H]1O[C@@H](OCCc2ccc(O)cc2)[C@H](O)[C@@H](O)[C@H]1O`, the max response in experiment [1] is -2.13%; in [2], 0.731%; in [3], -11.4%; in experiment [4] it was -11.7%; in experiment [5], 2.07%. Besides, the Potency result in experiment [8], in [10], in experiment [11], in experiment [12], in experiment [13] and in experiment [14] was “inactive” each time. The Potency result in experiment [18], in [15], in experiment [16] and in [17] was “inactive” in each case.

Turning to `CC[C@@H]([C@H](C)O)n1ncn(-c2ccc(N3CCN(c4ccc(OCC5CO[C@@](Cn6cncn6)(c6ccc(F)cc6F)C5)cc4)CC3)cc2)c1=O` (some centres undefined), the max response in experiment [1] was -19.5%; in [3], -20.3%; in experiment [4], -2.24%; in experiment [5], -23.9%. The Potency in experiment [2] is 14.8 µM (active). Besides, the Potency result in experiment [8], in experiment [9], in experiment [10], in experiment [11], in [12] and in experiment [13] was “inactive” each time.

For the compound `Nc1ncnc2c1c(-c1cccc(OCc3ccccc3)c1)cn2C1CC(CN2CCC2)C1` (centres undefined), the compound was classed as inactive in experiment [1]. Further, the Potency was 26.4 µM (active) and 8.2 µM (active) in [2]; 23.1 µM (active) in [4]; 23.5 µM (active) and 4.61 µM (active) in experiment [5]; 28.2 µM (active) in experiment [15]. Moreover, the max response in experiment [3] was 4.36%. Moreover, the Potency entry in experiment [8], in experiment [9], in [10], in experiment [11] and in experiment [13] was “inactive” throughout.
